Inconclusive results are not listed. Where a call stands in place of a potency, no number is given. Calls of active or inactive are those of the source. Unless noted, the call rests on the fitted dose curve; in most records, active means well fitted curve in the direction sought with a large enough effect in the repeat runs; inconclusive means weak or mixed curves; inactive means no such curve, though single readings can be large; an effect the other way counts as inactive or inconclusive.
Key:
[1] = qHTS assay to identify small molecule antagonists of the thyroid receptor (TR) signaling pathway (AID 743065); conditions: GH3.TRE-Luc, T3-stimulated luciferase inhibition, 23.5 h; series mostly up to 70.3 µM; further: nearly all actives have a fitted effect of over 55% in size; further: potency means the concentration at half of the fitted maximal effect
Outline: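 GH3.TRE-Luc rat pituitary cells (two TREs driving luciferase) were dosed with compound, then stimulated with 1 nM T3 (final) for 23.5 h at 37 C. ONE-Glo luminescence was the read-out, with CellTiter-Fluor fluorescence as the cytotoxicity counter-screen.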

[2] = test system: thyroid hormone receptor (rat, GH3 cells); test: qHTS assay to identify small molecule agonists of the thyroid receptor (TR) signaling pathway (AID 743066; calls by dose curve); conditions: GH3.TRE-Luc cells, TR agonist luciferase, 24 h; series mostly up to 83.9 µM
[3] = qHTS assay to identify small molecule antagonists of the estrogen receptor alpha (ER-alpha) signaling pathway - cell viability counter screen (AID 743074; calls by dose curve; further: nearly all actives have a fitted effect of over 45% in size); conditions: ERalpha-bla HEK293 viability, CellTiter-Glo luminescence, 18 h; series mostly up to 69.4 µM
[4] = qHTS assay to identify small molecule antagonists of the estrogen receptor alpha (ER-alpha) signaling pathway using the BG1 cell line - cell viability counter screen (AID 743081); conditions: BG1Luc4E2 viability, CellTiter-Fluor, 22 h; series mostly up to 70.3 µM;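 further: compound given together with 17beta-estradiol as the ER stimulus; nearly all actives have a fitted effect of over 45% in size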
[5] = molecular target: Aromatase (Homo sapiens) (UniProt P11511); test: qHTS assay to identify aromatase inhibitors (AID 743083); conditions: MCF-7 aro ERE, testosterone-driven ERE luciferase, 24 h; series mostly up to 70.3 µM; further: nearly all actives have a fitted effect of over 55% in size
Aromatase (Homo sapiens), sequence (P11511 whole entry, looked up): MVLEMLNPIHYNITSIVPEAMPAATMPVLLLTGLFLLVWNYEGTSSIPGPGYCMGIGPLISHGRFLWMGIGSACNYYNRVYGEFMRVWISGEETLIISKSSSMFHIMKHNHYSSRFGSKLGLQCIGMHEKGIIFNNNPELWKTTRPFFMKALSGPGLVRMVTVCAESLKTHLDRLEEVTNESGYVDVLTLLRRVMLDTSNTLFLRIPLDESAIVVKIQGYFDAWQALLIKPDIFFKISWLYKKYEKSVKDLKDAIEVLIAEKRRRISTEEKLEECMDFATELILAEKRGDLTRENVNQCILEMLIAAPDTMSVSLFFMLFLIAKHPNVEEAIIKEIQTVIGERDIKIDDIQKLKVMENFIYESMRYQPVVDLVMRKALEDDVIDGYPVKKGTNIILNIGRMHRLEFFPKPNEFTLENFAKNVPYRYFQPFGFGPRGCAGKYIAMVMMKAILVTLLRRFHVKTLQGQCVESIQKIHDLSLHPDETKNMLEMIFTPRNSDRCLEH

[6] = qHTS assay to identify aromatase inhibitors - cell viability counter screen (AID 743084); conditions: MCF-7 aro ERE viability, CellTiter-Fluor, 24 h; series mostly up to 70.3 µM;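 further: cells stimulated with testosterone during compound exposure; nearly all actives have a fitted effect of over 55% in size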
[7] = molecular target: Estrogen receptor (Homo sapiens) (UniProt P03372); test: qHTS assay to identify small molecule agonists of the estrogen receptor alpha (ER-alpha) signaling pathway (AID 743075; calls by dose curve); conditions: HEK293 ER-alpha-UAS-bla, beta-lactamase FRET ratio, 18 h; series mostly up to 70.1 µM
Estrogen receptor (Homo sapiens), sequence (P03372 whole entry, looked up): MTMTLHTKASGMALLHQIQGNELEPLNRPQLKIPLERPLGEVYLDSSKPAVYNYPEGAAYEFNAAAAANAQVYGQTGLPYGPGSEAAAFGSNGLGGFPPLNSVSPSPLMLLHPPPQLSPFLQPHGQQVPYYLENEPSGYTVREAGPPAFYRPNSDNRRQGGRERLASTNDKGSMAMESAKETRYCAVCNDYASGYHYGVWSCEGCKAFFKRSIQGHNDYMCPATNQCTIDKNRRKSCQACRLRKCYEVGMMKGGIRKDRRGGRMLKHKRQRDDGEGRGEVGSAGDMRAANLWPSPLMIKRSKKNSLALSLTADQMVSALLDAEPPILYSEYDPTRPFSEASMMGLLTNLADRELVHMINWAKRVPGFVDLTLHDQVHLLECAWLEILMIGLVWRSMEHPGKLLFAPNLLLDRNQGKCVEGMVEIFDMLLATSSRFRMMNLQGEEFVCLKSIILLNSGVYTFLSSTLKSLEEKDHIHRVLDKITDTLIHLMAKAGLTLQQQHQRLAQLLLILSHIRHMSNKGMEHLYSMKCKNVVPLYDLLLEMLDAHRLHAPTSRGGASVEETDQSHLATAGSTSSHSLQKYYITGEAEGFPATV

[8] = qHTS assay to identify small molecule antagonists of the estrogen receptor alpha (ER-alpha) signaling pathway using the BG1 cell line (AID 743080; calls by dose curve;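 further: BG1 cells stimulated with 17beta-estradiol alongside compound; nearly all actives have a fitted effect of over 25% in size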); conditions: BG1Luc4E2 ERE-luciferase antagonist mode, luminescence; series mostly up to 70.3 µM
Outline: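 Quantitative HTS on the Tox21 10K library: BG1 cells with endogenous ER-alpha and ERE-luciferase reporter, 17beta-estradiol stimulation, 21.5 h compound exposure, luminescence endpoint with parallel fluorescence cytotoxicity counter-read.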

[9] = molecular target: Estrogen receptor (Homo sapiens) (UniProt P03372); test: qHTS assay to identify small molecule agonists of the estrogen receptor alpha (ER-alpha) signaling pathway using the BG1 cell line (AID 743079); conditions: BG1Luc4E2 cells, ERE-luciferase agonist, 22 h; series mostly up to 70.3 µM; further: nearly all actives have a fitted effect of over 20% in size
[10] = molecular target: Estrogen receptor (Homo sapiens) (UniProt P03372); test: qHTS assay to identify small molecule antagonists of the estrogen receptor alpha (ER-alpha) signaling pathway (AID 743069; active means well fitted curve in the direction sought with a large enough effect in the signal ratio in the repeat runs, not every such curve was filed as active; the % refers to the signal ratio); conditions: HEK293 ER-alpha-UAS-bla, beta-lactamase ratio, antagonist mode; series mostly up to 69.4 µM
Outline: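 In this cell-based reporter format, GripTite HEK293 cells harbouring ER-alpha-UAS-bla were grown overnight with 2% charcoal-stripped FBS, dosed with DMSO-dissolved compounds, then challenged with 17beta-estradiol. After 18 hr at 37C, beta-lactamase activity was detected by FRET fluorescence.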

Row | Compound | Potency [1] | outcome [2] | Potency [3] | outcome [4] | outcome [5] | Potency [6] | Potency [7] | Potency [8] | Potency [9] | Potency [10]
1 | CCN(C=O)CC | inactive | inactive | inactive | inactive | – | – | – | – | – | –
2 | CCOc1ccccc1OCC | inactive | inactive | inactive | inactive | inactive | inactive | – | – | – | –
3 | COc1cc(-c2ccc(=O)[nH]n2)ccc1OC(F)F | inactive | inactive | inactive | inactive | inactive | inactive | inactive | inactive | – | –
4 | CCCCCC(C)N (centres undefined) | inactive | inactive | inactive | inactive | inactive | inactive | – | – | – | –
5 | CCCn1cc[n+](C)c1C | inactive | inactive | inactive | inactive | inactive | inactive | – | – | – | –
6 | CCCc1nn(C)c2c(=O)[nH]c(-c3cc(S(=O)(=O)N4CCN(C)CC4)ccc3OCC)nc12 | inactive | inactive | inactive | inactive | inactive | inactive | – | – | – | –
7 | NC(=O)N[C@@H](CCC(=O)O)C(=O)O | inactive | inactive | inactive | inactive | – | – | – | – | – | –
8 | O=S(=O)(O)c1cccc2ccccc12 | inactive | inactive | inactive | inactive | inactive | – | – | – | – | –
9 | CCN[C@@H]1C[C@H](N)[C@@H](OC2OC(CN)=CCC2N)[C@H](O)[C@H]1O[C@H]1OC[C@](C)(O)[C@H](NC)[C@H]1O (some centres undefined) | inactive | inactive | inactive | inactive | inactive | inactive | – | – | – | –
10 | CCCc1ncc(C[n+]2ccccc2C)c(N)n1 | inactive | inactive | inactive | inactive | inactive | inactive | – | – | – | –
11 | Nc1ccncc1N | inactive | inactive | inactive | inactive | inactive | inactive | – | – | – | –
12 | COc1c(N2CCNC(C)C2)c(F)cc2c(=O)c(C(=O)O)cn(C3CC3)c12 (centres undefined) | inactive | inactive | inactive | inactive | inactive | inactive | – | – | – | –
13 | CC(=O)OCC(=O)[C@@]1(O)[C@H](C)C[C@H]2[C@@H]3CCC4=CC(=O)C=C[C@]4(C)[C@@]3(F)[C@@H](O)C[C@@]21C | inactive | inactive | inactive | inactive | inactive | inactive | – | – | – | –
14 | CC(C)C[C@@H](N)C(=O)O | inactive | inactive | inactive | inactive | inactive | inactive | – | – | – | –
15 | COC(=O)C1=C(C)NC(C)=C(C(=O)OC(C)C)C1c1cccc2nonc12 (centres undefined) | inactive | inactive | inactive | inactive | inactive | inactive | – | – | – | –
16 | c1ccc(CCc2ccccc2)cc1 | inactive | inactive | inactive | inactive | inactive | inactive | – | – | – | –
17 | O=C(c1ccccc1O)c1ccccc1O | inactive | inactive | inactive | inactive | – | inactive | inactive | – | inactive | –
18 | NC(=O)N1c2ccccc2CC(=O)c2ccccc21 | 11.9 µM (active) | inactive | inactive | inactive | – | – | – | – | – | –
19 | COC(=O)Nc1ccc(Cl)c(Cl)c1 | 60.8 µM (active) | inactive | inactive | inactive | inactive | inactive | – | – | – | –
20 | CCN1CCOCC1 | inactive | inactive | inactive | inactive | inactive | inactive | – | – | – | –
21 | [Ca+2] | inactive | inactive | inactive | inactive | inactive | inactive | – | – | – | –
22 | O=C1CCCCCCCCCCCCCCO1 | inactive | inactive | inactive | inactive | inactive | inactive | – | – | – | –
23 | CCC(C)(CN(C)C)OC(=O)c1ccccc1 (centres undefined) | inactive | inactive | inactive | inactive | inactive | inactive | – | – | – | –
24 | O=C1c2ccccc2C(=O)c2cc(O)ccc21 | inactive | inactive | inactive | – | inactive | – | – | – | – | –

Row | Compound | Potency [1] | outcome [2] | Potency [3] | outcome [4] | outcome [5] | Potency [6] | Potency [7] | Potency [8] | Potency [9] | Potency [10]
25 | C=C(C)C(=O)OCCOCCOCCOCCOC(=O)C(=C)C | inactive | inactive | inactive | inactive | inactive | inactive | – | – | – | –
26 | C[N+]12CCC(CC1)C(OC(=O)C(O)(c1ccccc1)c1ccccc1)C2 (centres undefined) | inactive | inactive | inactive | inactive | – | inactive | – | – | – | –
27 | NO | inactive | – | inactive | inactive | inactive | inactive | – | – | – | –
28 | O=C(O)CNC(=O)c1ccccc1 | inactive | inactive | inactive | inactive | inactive | inactive | – | – | – | –
29 | C[N+]1(C)[C@@H]2CC(OC(=O)[C@H](CO)c3ccccc3)C[C@H]1[C@@H]1O[C@@H]12 (some centres undefined) | – | inactive | inactive | inactive | inactive | inactive | inactive | inactive | inactive | inactive
30 | Clc1cc(Cl)c(Cl)nc1Cl | inactive | inactive | – | inactive | inactive | – | – | – | – | –
31 | O=Cc1cccc(Br)c1 | inactive | inactive | inactive | inactive | inactive | inactive | – | – | – | –
32 | CC12CCC(C(=O)C1=O)C2(C)C (centres undefined) | inactive | inactive | – | inactive | inactive | inactive | – | – | – | –
33 | CC1=C(C/C=C(\C)CCC[C@H](C)CCC[C@H](C)CCCC(C)C)C(=O)c2ccccc2C1=O | inactive | inactive | – | inactive | inactive | inactive | – | – | – | –
34 | CC(C)C1CCC(O)CC1 (centres undefined) | inactive | inactive | inactive | inactive | inactive | inactive | – | – | – | –
35 | FB(F)F | – | inactive | inactive | inactive | inactive | inactive | inactive | inactive | inactive | inactive
36 | CN1CCN(c2cc3c(nn2)Oc2ccccc2N3C)CC1 | inactive | inactive | inactive | inactive | inactive | inactive | – | – | – | –
37 | OCCc1ccccn1 | inactive | inactive | inactive | inactive | inactive | inactive | – | – | – | –
38 | O=CN(CCO)CCO | inactive | inactive | inactive | inactive | inactive | inactive | – | – | – | –
39 | CN(C)[C@@H]1C(=O)C(C(=O)NCN2CCCC2)=C(O)[C@@]2(O)C(=O)C3=C(O)c4c(O)cccc4[C@@](C)(O)C3C[C@@H]12 (some centres undefined) | inactive | inactive | inactive | inactive | inactive | inactive | – | – | – | –
40 | Cc1ccccc1N=C(N)N=C(N)N | inactive | inactive | inactive | inactive | inactive | inactive | – | – | – | –
41 | COc1cc(C)nc(-n2nc(C)cc2OC)n1 | inactive | inactive | inactive | inactive | inactive | inactive | – | – | – | –
42 | Nc1c2c(nc3c1CCC3)CCCC2 | – | inactive | inactive | inactive | inactive | inactive | inactive | inactive | inactive | inactive
43 | Nc1ccccn1 | inactive | inactive | inactive | inactive | inactive | inactive | – | – | – | –
44 | CCC(=O)OCc1ccccc1 | inactive | inactive | inactive | inactive | inactive | inactive | – | – | – | –
45 | C[C@@H]1CCC[C@H](C)N1 | inactive | inactive | – | inactive | inactive | inactive | – | – | – | –
46 | CCCCCCC#CC(=O)OC | inactive | inactive | inactive | inactive | inactive | inactive | – | – | – | –
47 | NS(=O)(=O)Cc1noc2ccccc12 | inactive | inactive | inactive | inactive | inactive | inactive | – | – | – | –
48 | NC(N)=NCCN1CCCCCCC1 | inactive | inactive | inactive | inactive | inactive | inactive | – | – | – | –
